Laboratory results from article PMC5540273 (PLoS ONE, 2017).

Test system: EPHB6
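Note: kd values determined as follow-up on hits from a single-replicate KINOMEscan panel screen.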

Going from FC(F)(F)c1ccccc1-c1cc(-c2c[nH]nc2-c2ccccn2)ccn1 [GW679396] to COC(=O)C(NC(=O)NC1CCN(c2ccnc(Nc3ccc(F)cc3)n2)C1)c1ccccc1 (centres unmarked) [GSK1379712], the Kd falls from 8.5 µM to 0.058 µM (150-fold). The second binds more tightly here.

First: Nc1ncnc2occ(-c3ccc4c(c3)CCN4C(=O)Cc3cc(F)ccc3F)c12 [GSK2645446]
Second: COc1ccc(Nc2nccc(N3CCC(NC(=O)C(C)c4ccc(Cl)cc4)CC3)n2)cc1 (centres unmarked) [GSK1379812]
The Kd of the first is lower: 0.5 µM for the first, greater than 10 µM for the second. The first binds more tightly here.

Test system: ERBB2

Going from CS(=O)(=O)CCNCc1nc(-c2ccc3ncnc(Nc4ccc5c(cnn5Cc5ccccc5)c4)c3c2)cs1.Cl.Cl [GW569716] to CS(=O)(=O)CCNCc1nc(-c2ccc3ncnc(Nc4ccc(OCc5ccccc5)c(Cl)c4)c3c2)cs1.Cl [GW582764], the Kd rises from 0.0011 µM to 0.004 µM (3.6-fold). The first binds more tightly here.

Going from COc1cc2ncnc(Nc3cccc(Br)c3)c2cc1OC.Cl [GI230329] to Cn1cncc1-c1cc2c(Nc3ccc(OCc4ccccc4)cc3)ncnc2cn1 [GW281179], the Kd falls from 0.085 µM to 0.017 µM (5-fold).

Test system: T1, ERK8
T1 construct: gene MAPK15

Going from Cc1cccc2c(-c3ccncn3)c(-c3ccc(F)cc3)nn12 [GW515532] to O=C(Nc1n[nH]c2cc(-c3ccsc3)ccc12)C1CC1 [SB-732932], the Kd falls from greater than 10 µM to 0.048 µM.

For O=C(Nc1n[nH]c2nc(-c3cccs3)c(Br)cc12)C1CC1 [SB-735297], the Kd was 0.13 µM.

Test system: GAK

First: COc1cccc(C2=C(Nc3cc(Cl)c(O)c(Cl)c3)C(=O)NC2=O)c1 [SB-390767]
Second: COc1cc2ncnc(Nc3cccc(Br)c3)c2cc1OC.Cl [GI230329]
The Kd of the first is higher: greater than 10 µM for the first, 0.029 µM for the second. The second binds more tightly here.

In the case of c1ccc(-c2ccnc3[nH]ccc23)cc1 [SB-693578], the Kd is reported as 3.7 µM.

Test system: GSK3A

Going from COc1ccc(CSc2nnc(-c3ccc4ncsc4c3)o2)cc1C(F)(F)F to COc1ccc(CSc2nnc(-c3ccc4nccn4c3)o2)cc1C(F)(F)F, the Kd rises from 0.079 µM to 0.25 µM (3.2-fold).

Going from O=c1cc(N2CCOCC2)nc2n(Cc3ccccc3F)ccn12 [GSK2297428] to O=C(Nc1n[nH]c2nc(-c3ccco3)c(Br)cc12)C1CCN(Cc2ccccc2)C1.O=C(O)[C@H](O)[C@@H](O)C(=O)O (centres unmarked) [SB-742034], the Kd falls from greater than 10 µM to 0.13 µM. The second binds more tightly here.

O=C(Nc1n[nH]c2nc(-c3cccs3)c(Br)cc12)C1CCCC1 [SB-743341] and O=C(Nc1n[nH]c2nc(-c3cccs3)c(Br)cc12)C1CC1 [SB-735297] are within 1.5-fold of each other in Kd: 0.062 µM for the first, 0.091 µM for the second.

Test system: GSK3B

Compared with COc1ccc(CSc2nnc(-c3ccc4ncsc4c3)o2)cc1C(F)(F)F, COc1ccc(CSc2nnc(-c3ccc4nccn4c3)o2)cc1C(F)(F)F is 1.8-fold lower in Kd: 0.039 µM for the first, 0.022 µM for the second. The second binds more tightly here.

O=C(Nc1n[nH]c2nc(-c3cccs3)c(Br)cc12)C1CCCC1 [SB-743341] gave a Kd of 0.12 µM.
